About 79,000 compounds went through this panel and 15% of them were active in at least one assay; those are over-represented in the sample as a whole. Activity calls are given as the source filed them. No stated cut-off is given here; in the data, active means growth inhibition above about 70%; inactive means the rest.
Key:
[1] = NCI Yeast Anticancer Drug Screen. Data for the rad52 strain (AID 147);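 further: 0% = growth of vehicle-treated control cultures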; conditions: S. cerevisiae rad52 mutant growth inhibition, stronger effect = higher value
Procedure, shortened: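 Here a repair-compromised yeast strain receives each compound; its growth is then quantified and normalised to vehicle-only controls.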

[2] = NCI Yeast Anticancer Drug Screen. Data for the wt1 strain (AID 149);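 further: 0% = growth of vehicle-treated wt1 cultures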; conditions: S. cerevisiae wt1 strain (SPY 50644) growth inhibition, stronger effect = higher value
Procedure, shortened: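 Readout: yeast growth inhibition, normalised to vehicle controls, in the wt1 strain exposed to test compounds.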

[3] = NCI Yeast Anticancer Drug Screen. Data for the rad50EPP+ strain (AID 151);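 further: 0% = growth of vehicle-treated control cultures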; conditions: S. cerevisiae rad50 mutant strain, stronger effect = higher value
Procedure, shortened: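 Read-out is yeast growth inhibition relative to vehicle; cells used were the rad50EPP+ strain.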

[4] = NCI Yeast Anticancer Drug Screen. Data for the mgt1 strain (AID 153); conditions: S. cerevisiae mgt1 mutant growth inhibition, stronger effect = higher value
Procedure, shortened: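 Measured: inhibition of mgt1 yeast growth by compound, normalized to vehicle-treated cultures.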

[5] = NCI Yeast Anticancer Drug Screen. Data for the rad50 strain (AID 155);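 further: 0% = growth of vehicle-only cultures of the same strain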; conditions: S. cerevisiae rad50 strain growth inhibition, stronger effect = higher value
Procedure, shortened: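 Compounds were tested on a yeast strain with an engineered DNA damage repair alteration; the reported value is growth inhibition normalised to vehicle treatment.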

[6] = NCI Yeast Anticancer Drug Screen. Data for the mec2-1 strain (AID 157); conditions: S. cerevisiae mec2-1 strain, stronger effect = higher value
Procedure, shortened: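 Using mec2-1 yeast: add compound, measure growth, express inhibition versus vehicle-treated cultures.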

[7] = NCI Yeast Anticancer Drug Screen. Data for the rad14 strain (AID 159);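 further: 0% = growth of vehicle-treated control cultures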; conditions: S. cerevisiae rad14 strain growth inhibition, stronger effect = higher value
Procedure, shortened: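 Compound-treated yeast with a defined DNA-repair lesion; growth inhibition normalised to vehicle-treated cultures.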

[8] = NCI Yeast Anticancer Drug Screen. Data for the sgs1 mgt1 strain (AID 161);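 further: 0% = growth of cultures given vehicle only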; conditions: S. cerevisiae sgs1 mgt1 strain, stronger effect = higher value
Procedure, shortened: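 Percent growth inhibition was derived by comparing compound-exposed mutant yeast with vehicle-exposed cultures. The strain carries alterations in DNA damage repair.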

[9] = NCI Yeast Anticancer Drug Screen. Data for the CLN2oe strain (AID 163);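 further: 0% = growth of vehicle-only control cultures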; conditions: S. cerevisiae CLN2oe strain, stronger effect = higher value
Procedure, shortened: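 Whole-cell yeast growth assay. A strain engineered for altered cell-cycle control received compound, and inhibition relative to vehicle-treated cultures was recorded.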

[10] = NCI Yeast Anticancer Drug Screen. Data for the cln2 rad14 strain (AID 165);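 further: 0% = growth equal to vehicle treated cultures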; conditions: S. cerevisiae cln2 rad14 strain, stronger effect = higher value
Procedure, shortened: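 Yeast strain cln2 rad14, bearing defects in cell cycle control and DNA repair, serves as the test system; values reflect growth inhibition compared with vehicle.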

[11] = NCI Yeast Anticancer Drug Screen. Data for the bub3 strain (AID 167); conditions: S. cerevisiae bub3 mutant strain, stronger effect = higher value
Procedure, shortened: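 Growth of a checkpoint-deficient yeast mutant is measured after compound exposure. Values represent inhibition relative to vehicle.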

[12] = NCI Yeast Anticancer Drug Screen. Data for the wt2 strain (AID 169);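 further: 0% = growth of vehicle-treated yeast cultures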; conditions: S. cerevisiae wt2 strain growth inhibition, stronger effect = higher value
Procedure, shortened: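 Treated yeast vs. vehicle-treated yeast: growth inhibition determined.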

[13] = NCI Yeast Anticancer Drug Screen. Data for the mlh1 strain (AID 171);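 further: 0% = growth of vehicle-treated control cultures of the same strain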; conditions: S. cerevisiae mlh1 strain growth inhibition, stronger effect = higher value
Procedure, shortened: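 A yeast strain with a defined genetic lesion serves as the test organism. Cultures receive compound or vehicle, and growth is measured.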

[14] = NCI Yeast Anticancer Drug Screen. Data for the sgs1 strain (AID 173);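 further: 0% = growth of vehicle-only control cultures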; conditions: S. cerevisiae sgs1 mutant, stronger effect = higher value
Procedure, shortened: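 A genetically defined yeast mutant is incubated with the test compound, and its growth is compared to that of the same strain given vehicle.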

[15] = NCI Yeast Anticancer Drug Screen. Data for the mlh1 rad18 strain (AID 175); conditions: S. cerevisiae mlh1 rad18 strain growth inhibition, stronger effect = higher value
Procedure, shortened: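 Steps: expose repair-defective yeast to compound; measure growth; express inhibition against vehicle-treated controls.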

[16] = NCI Yeast Anticancer Drug Screen. Data for the rad18 strain (AID 177); conditions: S. cerevisiae rad18 mutant growth inhibition, stronger effect = higher value
Procedure, shortened: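 Measured value is growth inhibition of a yeast strain bearing a DNA repair alteration, referenced to vehicle-treated cells.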

[17] = at 5.0 µM (retest, dose inferred, filed as 0.5)
[18] = at 50.0 µM (retest, dose inferred, filed as 5.0)

Measured: growth inhibition

CCC1(O)C(=O)OCc2c1cc1n(c2=O)Cc2cc3c(N)cccc3nc2-1 (stereo not drawn)
inactive: [1]; at 1.2 µM -21% | [1]; at 3.7 µM 31% | [1]; at 11.0 µM 53% | [1]; at 33.0 µM 57% | [1]; at 100.0 µM 54% | [2]; at 1.2 µM -22% | [2]; at 3.7 µM -14% | [2]; at 11.0 µM -26% | [2]; at 33.0 µM -24% | [2]; at 100.0 µM -16% | [3]; at 1.2 µM -12% | [3]; at 3.7 µM 7% | [3]; at 11.0 µM -8% | [3]; at 33.0 µM 10% | [3]; at 100.0 µM -8% | [4]; at 1.2 µM -12% | [4]; at 3.7 µM -15% | [4]; at 11.0 µM 3% | [4]; at 33.0 µM -5% | [4]; at 100.0 µM -31% | [5]; at 1.2 µM 11% | [5]; at 3.7 µM 38% | [5]; [17] 58% | [5]; at 11.0 µM 64% | [5]; at 33.0 µM 68% | [5]; at 50.0 µM 56.5% | [5]; at 100.0 µM 60% | [6]; at 1.2 µM -22% | [6]; at 3.7 µM -5% | [6]; [17] 7% | [6]; at 11.0 µM -12% | [6]; at 33.0 µM -18% | [6]; [18] 12% | [6]; at 50.0 µM -0.85% | [6]; at 100.0 µM -35% | [7]; at 1.2 µM -10% | [7]; at 3.7 µM -10% | [7]; at 11.0 µM -19% | [7]; at 33.0 µM -17% | [7]; at 100.0 µM -23% | [8]; [17] 24% | [8]; [18] 19% | [8]; at 50.0 µM -2.35% | [9]; at 1.2 µM -8% | [9]; at 3.7 µM -15% | [9]; at 11.0 µM -33% | [9]; at 33.0 µM -34% | [9]; at 100.0 µM -41% | [10]; [17] 21% | [10]; [18] 14% | [10]; at 50.0 µM -6.95% | [11]; at 1.2 µM -37% | [11]; at 3.7 µM -28% | [11]; [17] 14% | [11]; at 11.0 µM -34% | [11]; at 33.0 µM -47% | [11]; [18] 6% | [11]; at 50.0 µM -9.3% | [11]; at 100.0 µM -33% | [12]; at 1.2 µM -16% | [12]; at 3.7 µM -18% | [12]; at 11.0 µM -17% | [12]; at 33.0 µM -30% | [12]; at 100.0 µM -38% | [13]; at 1.2 µM -23% | [13]; at 3.7 µM -22% | [13]; at 11.0 µM -11% | [13]; at 33.0 µM -34% | [13]; at 100.0 µM -44% | [14]; at 1.2 µM -19% | [14]; at 3.7 µM -7% | [14]; at 11.0 µM 0% | [14]; at 33.0 µM 6% | [14]; at 100.0 µM 7% | [15]; [17] 16% | [15]; [18] 16% | [15]; at 50.0 µM -65.3% | [16]; at 1.2 µM -42% | [16]; at 3.7 µM -37% | [16]; at 11.0 µM -31% | [16]; at 33.0 µM -26% | [16]; at 100.0 µM -48%
active: [5]; [18] 79%
